The first assay concerns the target Hexose transporter 1 (Plasmodium falciparum) (UniProt O97467). The experiment in a line: ST_JUDE_LEISH: Cytotoxicity at 2uM final concentration against transgenic Leishmania Mexicana promastigotes LmPfHT that are glucose transport deficient and complemented with the Plasmodium falciparum hexose transporter. Activity is measured by DNA content using SYBR green in vitro. The class given is functional.
With `COc1ccc(CN2CCC(N3CCc4cc(NC(=O)c5cc(C)on5)ccc43)C2)cc1Cl` (stereo not given), the inhibition was -3.51%.

In the case of `Cc1cccc2nc(-c3cccc(-c4cccc(NC(=O)c5cncn5C)c4)c3)[nH]c12`, the inhibition was determined as 3.4%.

In the case of `CN(C)Cc1ccc2cc(NC(=O)c3ccc(-c4ccc(Cl)cc4)cc3)ccc2c1`, the inhibition stood at 3.04%.

In the case of `Cc1nc(-c2cccc(Nc3nccc(NCC(O)c4ccc(C(F)(F)F)cc4)n3)c2)cs1` (stereo not given), the inhibition worked out at 1.67%.

Regarding `O=c1cc(NCCCNCc2scc3c(Cl)cc(C(F)(F)F)nc23)[nH]c2ccccc12`, the inhibition was found to be 2.43%.

For the compound `CCN(CC)CC(O)c1cc(-c2ccc(C)cc2)nc2c(C)cc(C)cc12` (stereo not given), the inhibition is 3.65%.

As to `CC(c1cccc(Nc2nccc(-c3c(-c4cccc(NC(=O)c5c(F)cccc5F)c4)nn4ccccc34)n2)c1)S(C)(=O)=O` (stereo not given), the inhibition is 2.14%.

As to `Cc1cccc2nc(-c3ccc(-c4ccc(CNCc5cnn(-c6ccccc6)n5)cc4)s3)[nH]c12`, the inhibition was -1.57%.

As for `COc1ccccc1-n1c(SCC(=O)c2ccc3c(c2)CC(=O)N3C)nnc1-c1cccs1`, the inhibition came to 35.2%.

Regarding `CS(=O)(=O)NCCCNCc1ccc(-c2ccc(-c3nc4cc(F)ccc4[nH]3)s2)cc1`, the inhibition was -1.55%.

On to `COc1cc(CN2CCC(CO)(Cc3cccc(C(F)(F)F)c3)CC2)c(Cl)cc1O`, for which the inhibition was -1.69%.

As for `Cc1cccc2nc(-c3ccc(-c4ccc(CNC(C)C)cc4)cc3)[nH]c12`, the inhibition was 25.1%.

Regarding `Cc1cccc2nc(-c3ccc(-c4ccc(CN5CCC(C(N)=O)CC5)cc4)s3)[nH]c12`, the inhibition came to 9.37%.

Regarding `CCNC(=O)c1ccc(-n2nc(C)cc2-c2ccccc2)cc1`, the inhibition is 3.31%.

Consider `Cc1ccccc1CN1CCCN(Cc2ccc(C(=O)Nc3ccc(Cl)cc3)cc2)CC1`, for which the inhibition is 6.18%.

`CC(C)c1cccc(C(NC(=O)[C@H]2Cc3ccccc3CN2C(=O)c2cccc(N3CCOCC3)c2)C2CCCC2)c1` (stereo not given in full): the inhibition amounted to 0.21%.

With `COc1cc(C2=NN(S(=O)(=O)c3c(Cl)cc(Cl)cc3Cl)CCCC2)ccc1Cl`, the inhibition was determined as 2.71%.

Take `Nc1nc(N)c2c(ccc3c2ccn3Cc2ccc(OCc3ccccc3)cc2)n1`: the inhibition is -1.46%.

As for `COC(=O)c1ccc2nc(-c3ccc(C(=O)NC4CCN(Cc5ccccc5)CC4)s3)[nH]c2c1`, the inhibition stood at 10.5%.

Consider `COc1cc2c(cc1S(=O)(=O)c1ccc(COc3ccc(C(F)(F)F)cc3)cc1)CNCC2`, for which the inhibition was -0.71%.

With `N#Cc1ccc2[nH]cc(C(=O)CCCCCN(Cc3ccccc3)Cc3ccccc3)c2c1`, the inhibition was -2.35%.

On to `Cc1nc2ccc(-c3ccc(OC(F)(F)F)cc3)cc2c(O)c1C#N`, for which the inhibition was 0.11%.

Consider `O=C(Nc1nc2ccc(Cl)cc2s1)c1csnn1`, for which the inhibition was -1.39%.

In the case of `N=C(N)Nc1nc(-c2cccc(NC(=O)NCCc3c[nH]c4ccc(OCc5ccccc5)cc34)c2)cs1`, the inhibition was 1.4%.

As for `CCOc1ccc(-c2nc(NC(=O)CS(=O)(=O)c3ccccc3)sc2C)cc1`, the inhibition is 2.62%.

With `CCCCCCP(=O)(COc1ccc(CCN(CC(O)COc2cccc3[nH]c(C(N)=O)cc23)CC(O)COc2cccc3[nH]c(C(N)=O)cc23)cc1)OCCCC` (stereo not given), the inhibition came to 8.1%.

Take `CCN(CC)CCN(Cc1ccc(-c2ccc(C(F)(F)F)cc2)cc1)C(=O)Cn1c(CCc2cccc(F)c2F)nc(=O)c2ccc(F)cc21`: the inhibition was determined as 1.35%.

As for `Nc1c(Cl)cc(C(O)CNCCCCCCOCCC=C2CCOCC2)cc1Cl` (stereo not given), the inhibition stood at 0.32%.

`CN1CCC(N2CCC(Oc3cccc(C(=O)NCCCC4CCCC4)c3)CC2)CC1`: the inhibition was determined as 10.4%.

In the case of `CCOc1ccc2[nH]c(C)cc(=NN=Cc3cccc(C)n3)c2c1`, the inhibition is 7.58%.

Regarding `CCCCC(=O)Nc1ccc(Nc2nc(C)cc(N3CCCC3)n2)cc1`, the inhibition was determined as 3.88%.

As for `NC1CCN(Cc2ccc(-c3cccc(-c4nc5ccccc5[nH]4)c3)cc2)C1` (stereo not given), the inhibition was found to be 5.29%.

As to `CCn1cnc2c(N3CCCS3(=O)=O)cc(C(=O)N[C@@H](Cc3ccccc3)[C@H](O)CNC(C)(C)c3cccc(C(F)(F)F)c3)cc21`, the inhibition was 2.45%.

For the compound `COc1cccc(-c2cc(C(F)(F)F)n3ncc(C(=O)Nc4cc(Cl)ccc4O)c3n2)c1`, the inhibition came out at 1.53%.

On to `Cc1ccc(C2CCN(CCCCNC(=O)c3ccc(-c4ccc(C(F)(F)F)cc4)cc3)CC2)c(O)c1`, for which the inhibition was -0.08%.

Consider `Cc1cc(NC(=O)NCCN2CCC(NC(=O)c3ccc(C(F)(F)F)cc3)CC2)c2ccccc2n1`, for which the inhibition was 0.01%.

As for `Nc1c(Cl)cc(C(O)CNCCCCCOCCCc2ccc3ncccc3c2)cc1Cl` (stereo not given), the inhibition is 5.02%.

In the case of `COc1c(C2CCN(CCN3CCC(CNC(=O)c4ccc(-c5ccc(C#N)cc5)cc4)CC3)CC2)ccc2c1CCCC2`, the inhibition was 8.83%.

On to `CCn1ccc2c(N3CCCC3=O)cc(C(=O)N[C@@H](Cc3ccccc3)[C@H](O)CNC3CCCCC3)cc21`, for which the inhibition turned out to be 7.08%.

For the compound `Cc1ccc(-c2ccc3c(c2)C=C(C(=O)NC2CCN(CCNC(=O)c4cccs4)CC2)CCC3)cc1`, the inhibition was 2.81%.

A further assay addresses Glucose transporter (Leishmania mexicana) (UniProt O61059). The experiment in a line: ST_JUDE_LEISH: Cytotoxicity at 2uM final concentration against transgenic Leishmania Mexicana promastigotes LmGT2 that are glucose transport deficient and complemented with the L. Mexicana glucose transporter 2. Activity is measured by DNA content using SYBR green in vitro. It counts as functional.
Consider `COc1ccc(CN2CCC(N3CCc4cc(NC(=O)c5cc(C)on5)ccc43)C2)cc1Cl` (stereo not given), for which the inhibition turned out to be 0.69%.

On to `Cc1cccc2nc(-c3cccc(-c4cccc(NC(=O)c5cncn5C)c4)c3)[nH]c12`, for which the inhibition amounted to 4.6%.

As to `CN(C)Cc1ccc2cc(NC(=O)c3ccc(-c4ccc(Cl)cc4)cc3)ccc2c1`, the inhibition was determined as 2.55%.

`Cc1nc(-c2cccc(Nc3nccc(NCC(O)c4ccc(C(F)(F)F)cc4)n3)c2)cs1` (stereo not given): the inhibition is -0.68%.

Regarding `O=c1cc(NCCCNCc2scc3c(Cl)cc(C(F)(F)F)nc23)[nH]c2ccccc12`, the inhibition was 3.05%.

As to `CCN(CC)CC(O)c1cc(-c2ccc(C)cc2)nc2c(C)cc(C)cc12` (stereo not given), the inhibition was -1.02%.

Take `CC(c1cccc(Nc2nccc(-c3c(-c4cccc(NC(=O)c5c(F)cccc5F)c4)nn4ccccc34)n2)c1)S(C)(=O)=O` (stereo not given): the inhibition was -0.68%.

Consider `Cc1cccc2nc(-c3ccc(-c4ccc(CNCc5cnn(-c6ccccc6)n5)cc4)s3)[nH]c12`, for which the inhibition was -1.83%.

On to `COc1ccccc1-n1c(SCC(=O)c2ccc3c(c2)CC(=O)N3C)nnc1-c1cccs1`, for which the inhibition is 13.3%.

As for `CS(=O)(=O)NCCCNCc1ccc(-c2ccc(-c3nc4cc(F)ccc4[nH]3)s2)cc1`, the inhibition is -2.09%.

On to `COc1cc(CN2CCC(CO)(Cc3cccc(C(F)(F)F)c3)CC2)c(Cl)cc1O`, for which the inhibition is -0.81%.

`Cc1cccc2nc(-c3ccc(-c4ccc(CNC(C)C)cc4)cc3)[nH]c12`: the inhibition was 15.7%.

As to `Cc1cccc2nc(-c3ccc(-c4ccc(CN5CCC(C(N)=O)CC5)cc4)s3)[nH]c12`, the inhibition turned out to be 8.95%.

For `CCNC(=O)c1ccc(-n2nc(C)cc2-c2ccccc2)cc1`, the inhibition is -0.67%.

Regarding `Cc1ccccc1CN1CCCN(Cc2ccc(C(=O)Nc3ccc(Cl)cc3)cc2)CC1`, the inhibition was determined as 6.4%.

Take `CC(C)c1cccc(C(NC(=O)[C@H]2Cc3ccccc3CN2C(=O)c2cccc(N3CCOCC3)c2)C2CCCC2)c1` (stereo not given in full): the inhibition amounted to 0.64%.

With `COc1cc(C2=NN(S(=O)(=O)c3c(Cl)cc(Cl)cc3Cl)CCCC2)ccc1Cl`, the inhibition came to 4.36%.

As for `Nc1nc(N)c2c(ccc3c2ccn3Cc2ccc(OCc3ccccc3)cc2)n1`, the inhibition was -0.6%.

For the compound `COC(=O)c1ccc2nc(-c3ccc(C(=O)NC4CCN(Cc5ccccc5)CC4)s3)[nH]c2c1`, the inhibition was found to be 8.06%.

Turning to `COc1cc2c(cc1S(=O)(=O)c1ccc(COc3ccc(C(F)(F)F)cc3)cc1)CNCC2`, the inhibition is -1.92%.

Consider `N#Cc1ccc2[nH]cc(C(=O)CCCCCN(Cc3ccccc3)Cc3ccccc3)c2c1`, for which the inhibition is -0.24%.

In the case of `Cc1nc2ccc(-c3ccc(OC(F)(F)F)cc3)cc2c(O)c1C#N`, the inhibition was -1.44%.

Take `O=C(Nc1nc2ccc(Cl)cc2s1)c1csnn1`: the inhibition was -5.77%.

For `N=C(N)Nc1nc(-c2cccc(NC(=O)NCCc3c[nH]c4ccc(OCc5ccccc5)cc34)c2)cs1`, the inhibition amounted to 0.56%.

Turning to `CCOc1ccc(-c2nc(NC(=O)CS(=O)(=O)c3ccccc3)sc2C)cc1`, the inhibition turned out to be 1.8%.

With `CCCCCCP(=O)(COc1ccc(CCN(CC(O)COc2cccc3[nH]c(C(N)=O)cc23)CC(O)COc2cccc3[nH]c(C(N)=O)cc23)cc1)OCCCC` (stereo not given), the inhibition was determined as 6.45%.

Take `CCN(CC)CCN(Cc1ccc(-c2ccc(C(F)(F)F)cc2)cc1)C(=O)Cn1c(CCc2cccc(F)c2F)nc(=O)c2ccc(F)cc21`: the inhibition is 2.49%.

In the case of `Nc1c(Cl)cc(C(O)CNCCCCCCOCCC=C2CCOCC2)cc1Cl` (stereo not given), the inhibition was -1.31%.

As for `CN1CCC(N2CCC(Oc3cccc(C(=O)NCCCC4CCCC4)c3)CC2)CC1`, the inhibition was found to be 10.3%.

On to `CCOc1ccc2[nH]c(C)cc(=NN=Cc3cccc(C)n3)c2c1`, for which the inhibition was 2.54%.

Take `CCCCC(=O)Nc1ccc(Nc2nc(C)cc(N3CCCC3)n2)cc1`: the inhibition came to 3.88%.

With `NC1CCN(Cc2ccc(-c3cccc(-c4nc5ccccc5[nH]4)c3)cc2)C1` (stereo not given), the inhibition stood at 5.76%.

For `CCn1cnc2c(N3CCCS3(=O)=O)cc(C(=O)N[C@@H](Cc3ccccc3)[C@H](O)CNC(C)(C)c3cccc(C(F)(F)F)c3)cc21`, the inhibition amounted to 2.04%.

Take `COc1cccc(-c2cc(C(F)(F)F)n3ncc(C(=O)Nc4cc(Cl)ccc4O)c3n2)c1`: the inhibition was -2.22%.

Regarding `Cc1ccc(C2CCN(CCCCNC(=O)c3ccc(-c4ccc(C(F)(F)F)cc4)cc3)CC2)c(O)c1`, the inhibition was -0.78%.

For the compound `Cc1cc(NC(=O)NCCN2CCC(NC(=O)c3ccc(C(F)(F)F)cc3)CC2)c2ccccc2n1`, the inhibition was -0.57%.

Turning to `Nc1c(Cl)cc(C(O)CNCCCCCOCCCc2ccc3ncccc3c2)cc1Cl` (stereo not given), the inhibition was 4.94%.

For `COc1c(C2CCN(CCN3CCC(CNC(=O)c4ccc(-c5ccc(C#N)cc5)cc4)CC3)CC2)ccc2c1CCCC2`, the inhibition is 8.54%.

For the compound `CCn1ccc2c(N3CCCC3=O)cc(C(=O)N[C@@H](Cc3ccccc3)[C@H](O)CNC3CCCCC3)cc21`, the inhibition is 0.18%.

Take `Cc1ccc(-c2ccc3c(c2)C=C(C(=O)NC2CCN(CCNC(=O)c4cccs4)CC2)CCC3)cc1`: the inhibition turned out to be 2.25%.

Broadly, the inhibition is the relative decrease from the control value, in per cent.

Values taken from ChEMBL document CHEMBL3433997, “St. Jude Leishmania screening dataset” (2016).
